# Compounds without any hit were thinned out: in the full panel of roughly 83,000, 20% have a hit.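 Step 1: grow cells in 96-well plates. Step 2: add test compound at a single concentration. Step 3: incubate 48 h. Step 4: record percent growth.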 The source made the active and inactive calls. How the source made its calls: active means growth percent below 10; inactive means the rest.
# System: NCI-H23 lung
# Test: NCI-60 one-dose screen, 48 h (100 = growth as untreated, 0 = no growth, -100 = all killed)
# Conditions: 10 µM unless noted
row,Structure (SMILES),growth
1,O=c1[nH]n(C(=S)N/N=C/c2ccccc2Cl)c(=O)c2ccccc12,-43.6% (active)
2,Cn1cc(-c2nnc(N)nc2-c2c[nH]c3ccc(F)cc23)c2cccnc21,53.7% (inactive)
3,CN1CCN(Cc2ccc(C(=O)Nc3cccc(C#Cc4cccc5[nH]nc(N)c45)c3)cc2C(F)(F)F)CC1,-87.3% (active)
4,Cc1ccccc1[C@H]1C(C(=O)c2ccc(Cl)cc2)C2(N[C@@H]1c1ccccc1)C(=O)Nc1ccc(Br)cc12 (stereo partly drawn),-3.76% (active)
5,N#Cc1c(-c2cccc(Cl)c2Cl)cc(-c2ccc3ccccc3c2)[nH]c1=O,56.9% (inactive)
6,NS(=O)(=O)c1ccc(-n2cc(-c3cccc(NC(=O)c4cc(C(F)(F)F)cc(C(F)(F)F)c4)c3)nn2)cc1,41.1% (inactive)
7,COc1ccc(C(=O)/C=C/c2ccccc2Cl)cc1S(N)(=O)=O,117% (inactive)
8,O=C(/C=C/c1cccc(OCc2ccc(F)cc2)c1)c1nc2ccccc2[nH]1,73% (inactive)
9,Cc1cc(=O)oc2cc(OCCCOc3ccc(/C=C/C(=O)Nc4ccccc4N)cc3)ccc12,45.2% (inactive)
10,S=C(Nc1ccc(OCc2nc3ccccc3[nH]2)cc1)NC1CCCCC1,101% (inactive)
11,N#Cc1c(-c2ccccc2Cl)cc(-c2c[nH]c3ccccc23)[nH]c1=O,69.9% (inactive)
12,CC1=C(C(=O)OCc2ccccc2)C(c2c(O)cc(O)cc2O)n2c(nc3ccccc32)N1 (stereo not drawn),65.9% (inactive)
13,CCOc1ccc(-c2c(C#N)c(-c3ccc(Cl)cc3)nc3n[nH]c(-c4ccc(Cl)cc4)c23)cc1OC,70.1% (inactive)
14,Cc1ccc(Cc2cnc(NC(=O)c3ccc(/C=C4\SC(=S)N(C)C4=O)cc3)s2)cc1,41.3% (inactive)
15,Cc1ccc(C(=O)CSc2nc3ccc(F)cc3c(=O)n2-c2ccc(Cl)cc2)cc1,46% (inactive)
16,C[C@H](Nc1nc(NCCc2ccccc2)nc2ccccc12)c1ccccc1,-85.2% (active)
17,COc1cc(-c2ccc(/C=N/NC(=O)c3[nH]c4ccc(Br)cc4c3-c3ccccc3)s2)cc(OC)c1OC,68.2% (inactive)
18,OCNc1ccc(-n2cnc3cc(-c4ccc(O)cc4)ccc32)cc1C(F)(F)F,27% (inactive)
19,COc1cc(OC)cc(C(=O)Nc2cccc(-c3cn(-c4ccc(S(N)(=O)=O)cc4)nn3)c2)c1,80.3% (inactive)

row,Structure (SMILES),growth
1,COc1ccc2[nH]c(O)c(N=NC(=O)COc3ccc(NC(=O)Nc4ccccc4)cc3)c2c1,20.2% (inactive)
2,Cc1ccc2c(N)c(C(=O)Nc3ccc(OC(F)(F)F)cc3)sc2n1,47.6% (inactive)
3,COc1cc(/C=C/C(=O)c2ccc(C)cc2)ccc1Oc1nc(Nc2ccc(F)cc2)nc(N(C)C)n1,39% (inactive)
4,N#Cc1c(NCc2ccccc2)n[nH]c1Nc1ccccc1,58.4% (inactive)
5,CC(C)c1sc(NC(=O)c2cc(NC(=O)c3cc(NC(=O)c4cscn4)cn3C)cn2C)nc1C(=O)NCCCN(C)C,-22.3% (active)
6,CCOc1ccc(C(=O)NC(=S)Nc2ccc(S(N)(=O)=O)cc2)cc1,97.5% [100 µM] (inactive)
7,Nc1cccc(SCc2cc3ccccc3[nH]c2=O)c1,73.5% (inactive)
8,CC1=C(C(=O)c2ccccc2)C(c2ccc(-n3cncn3)cc2)n2c(nc3ccccc32)N1 (stereo not drawn),87.9% (inactive)
9,O=C(c1ccc(OCCN2CCOCC2)cc1)C1[C@H](c2ccc(Cl)cc2)[C@@H](c2ccccc2)NC12C(=O)Nc1ccc(Cl)cc12 (stereo partly drawn),37.9% (inactive)
10,CCCCCCCCc1ccc(S(=O)(=O)Nc2ccc(CC)cc2C(=O)O)cc1,97.3% (inactive)
11,COc1cc2oc(-c3cccc(C(=O)Nc4cccc([N+](=O)[O-])c4)c3)cc(=O)c2c(OC)c1OC,41.1% (inactive)
12,C=C1CC[C@@H]2[C@]3(C)COC(c4ccccc4)O[C@@H]3CC[C@@]2(C)[C@@H]1C/C=C1/C(=O)OCC1OC(C)=O (stereo partly drawn),-18.5% (active)
13,C=C1CC[C@@H]2[C@]3(C)COC(c4cn[nH]c4-c4ccc(C)cc4)O[C@@H]3CC[C@@]2(C)[C@@H]1C/C=C1/C(=O)OCC1O (stereo partly drawn),-8.25% (active)
14,CC(C)CSc1nc(NCCc2c[nH]c3ccccc23)c(C#N)c(-c2ccc(Cl)cc2)n1,69.2% (inactive)
15,NS(=O)(=O)c1ccc(-n2cc(-c3cccc(NC(=O)c4cc(Cl)cc(Cl)c4)c3)nn2)cc1,41.2% (inactive)
16,C=C1CCC2C3(C)COC(c4ccc(F)cc4)OC3CCC2(C)C1C/C=C1/C(=O)OCC1O (stereo not drawn),-40.3% (active)
17,CCN1C(=O)/C(=N\N=C(/C)c2ccc3c(c2)Nc2ccccc2S3)c2cc(Cl)ccc21,50.4% (inactive)
18,N#Cc1c(-c2cccc3ccccc23)cc(-c2cccc(OCC(=O)O)c2)[nH]c1=O,97.7% (inactive)
19,O=C(COc1ccc(NC(=O)Nc2ccccc2)cc1)N=Nc1c(O)[nH]c2ccc([N+](=O)[O-])cc12,10.5% (inactive)

# Source: PubChem BioAssay (NCI)
